# Screens from PubChem BioAssay.
# Compounds with a hit are over-represented: about 1.3% of the library has one in this group of screens.
# FH mod – Identification of activators of human fumarate hydratase by quantitative high-throughput screening | FH coupled MDH/diaphorase resazurin fluorescence, 15 min | 54,000 compounds, 0.22% hits | Potency, µM (highest dose often 79.9 µM), for the others: top-dose activity change, negative = inhibition, most hits filed as inhibitors; further: on the % scale 0 is the no-effect control and ±100 the full control effect; the screen sought activators but most active calls are inhibition curves; nearly all actives have a fitted effect of over 45% in size
# Target sequence (P07954 whole entry, looked up): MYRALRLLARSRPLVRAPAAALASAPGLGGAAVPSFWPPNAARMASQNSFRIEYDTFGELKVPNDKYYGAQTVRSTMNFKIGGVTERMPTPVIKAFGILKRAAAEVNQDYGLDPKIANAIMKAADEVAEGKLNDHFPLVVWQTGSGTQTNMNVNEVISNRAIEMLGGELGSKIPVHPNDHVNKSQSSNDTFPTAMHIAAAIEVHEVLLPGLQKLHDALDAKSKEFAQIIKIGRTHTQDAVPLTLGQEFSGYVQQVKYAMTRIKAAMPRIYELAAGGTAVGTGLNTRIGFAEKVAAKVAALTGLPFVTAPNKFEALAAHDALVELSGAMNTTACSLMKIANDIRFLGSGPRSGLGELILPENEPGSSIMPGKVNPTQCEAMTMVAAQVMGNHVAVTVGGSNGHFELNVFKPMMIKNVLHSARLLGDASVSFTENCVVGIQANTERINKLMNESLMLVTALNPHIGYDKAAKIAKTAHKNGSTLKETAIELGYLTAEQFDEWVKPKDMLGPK
# HTT-AS act – activates huntingtin-antisense promoter activity. 48,000 compounds, 0.24% hits. AID 1508624. Potency, µM (top dose mostly 57.5 µM), inactives show at the top dose activity change, positive = activation, hits mostly activators. HEK293 HTT-AS promoter firefly luciferase reporter, 24 h; response scale: percent change from vehicle, -100% = no light; further: nearly all actives have a fitted effect of over 55% in size
#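 HEK293 Fluc reporter, 2,500 cells/well, 24 h pre-culture; cpds up to 57.5 uM final, 24 h 37 degrees C; Dual-Glo, 10 min RT; normalized vehicle = 0%, zero RLU = -100%.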
# HTT prom inh – inhibitors of huntingtin promoter activity | HEK293 HTT promoter firefly luciferase reporter, 24 h | Potency, µM (doses to about 57.5 µM), inactives show at the highest dose activity change, negative = inhibition, usual class: inhibitors | 48,000 compounds, 0.93% hits; further: nearly all actives have a fitted effect of over 50% in size
#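 Quantitative HTS used concentration series of up to 57.5 uM final on HEK293 luciferase reporter cells, 24 h at 37 degrees C. Readout was Dual-Glo firefly luminescence.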
# Numbers without * were called inactive; ? = inconclusive; nt = no result given; ! = a repeat was not active; [ ] = remark or other dose. The call rests on the fitted dose curve; in most records, active means well fitted curve in the direction sought with a large enough effect; inconclusive means small, poorly fitted or top-dose-only effect, or another doubt; inactive means no such curve, though single readings can be large; an effect the other way counts as inactive or inconclusive. Potency means the concentration at half of the fitted maximal effect.
SMILES,FH mod,HTT-AS act,HTT prom inh
COc1ccc(N2CCN(C(=O)C3CCCN(S(=O)(=O)c4ccc5c(c4)CCCN5C(C)=O)C3)CC2)cc1 (stereo unspecified),-5%,-47%,?
Cc1ccc(-n2nc3c(=O)n(C(C)C(=O)NCc4ccc(OC(C)C)cc4)nc(C)c3c2C)cc1 (stereo unspecified),-12%,-58%,7.1µM*
Cc1cccc(Oc2cnc(=O)[nH]c2)c1,7%,nt,nt
CC1CCN(c2nc3ccc(C(=O)NC(C)C)cc3s2)CC1,1%,?,-83%
CCOC(=O)C1CCCN(C(=O)c2cc3c(Cl)nc4ccccc4c3s2)C1 (stereo unspecified),-24%,-84%,5µM*
COc1ccc(CC2=NN3C([C@@H](CCc4ccccc4)[C@@H](C)O)=NC(C)C3C(=O)N2)cc1OC (stereo partly specified),-12%[53.3 µM],7.7µM*,45%
Cc1ccc(NC(=O)c2ccc(C)c(S(=O)(=O)N3CCCCCC3)c2)cc1,?,-19%,?
CCc1ccccc1NC(=O)CCc1c(C)nc2cc(-c3ccccc3)nn2c1C,-6%,-57%,?
COC(=O)c1ccc(NS(=O)(=O)c2ccc(-n3cccn3)cc2)cc1,2%,-18%,-17%
Cc1cn(C[C@H](N)C(=O)O)c(=O)n(Cc2ccsc2C(=O)O)c1=O,-8%,nt,nt
CCCOc1ccc(C(=O)Nc2ccc(-c3cc4ccccc4oc3=O)c(C)c2)cc1,?,-12%,?
Cc1ccc(Cl)cc1NC(=O)c1cccc(NC(=O)N2CCSc3ncccc32)c1,-12%,-33%,?
CC(C)c1onc(-c2c(Cl)cccc2Cl)c1COc1ccc(C=Cc2cccc(C(=O)O)c2)c(Cl)c1,?,?,23%
O=C(Nc1ccc(Br)cc1)c1ccc(F)c(S(=O)(=O)N2CCc3ccccc32)c1,-27%,-45%,14µM*
Cc1ccc(C(=O)Nc2ccc(S(=O)(=O)O)c3cc(S(=O)(=O)O)cc(S(=O)(=O)O)c23)cc1NC(=O)c1cccc(NC(=O)Nc2cccc(C(=O)Nc3cc(C(=O)Nc4ccc(S(=O)(=O)O)c5cc(S(=O)(=O)O)cc(S(=O)(=O)O)c45)ccc3C)c2)c1,14µM*,1%,-3%
Cc1cn2c(n1)Cc1ccc(Cl)cc1C(c1ccc(N)cc1)=N2,-7%,nt,nt
COc1cccc(CN(C(=O)c2oc3ccccc3c2C)C2CCS(=O)(=O)C2)c1 (stereo unspecified),-2%,-8%,-2%
CC1(C)CC2C(O)C3=C(CC(C)(O)C2C1)C(=O)OC3O (stereo unspecified),1%,nt,nt
O=Nc1ccc2oc(=O)ccc2c1,1µM*,nt,nt
Cc1ccc(-n2ncc3c(NCCc4ccccc4)ncnc32)cc1C,-15%,?,21%
COc1cc(OC)cc(-c2cc3nc(C)c(CCC(=O)NCc4ccccc4)c(C)n3n2)c1,?,-86%,2µM*
COC1CC(=O)C23C(=O)NC(CC(C)C)C2C(C)C(C)=CC3/C=C(\C)CCCC1O (stereo unspecified),10%[53.3 µM],nt,nt
CC(=O)OC/C=C(\C)C(CC1C(C)=C(OC(C)=O)C(=O)C2C(C)(C)C(O)CCC12C)OC(C)=O (stereo unspecified),-6%[53.3 µM],nt,nt
O=S(=O)(c1ccccc1)N1CCC(c2ccncc2)CC1,-29%,-43%,?
C[C@@H]1O[C@@H](OC[C@H]2O[C@@H](OCC3CCC4CC3C4(C)C)[C@H](O)[C@@H](O)[C@@H]2O)[C@H](O)[C@H](O)[C@H]1O (stereo partly specified),21%[53.3 µM],nt,nt
SMILES,FH mod,HTT-AS act,HTT prom inh
Cc1nc2cc(-c3cccc(F)c3)nn2c(C)c1CCC(=O)Nc1ccccc1C(N)=O,11%,-71%,2.2µM*
CCOc1ccc(S(=O)(=O)NCCc2csc3nc(-c4ccc(F)cc4)nn23)cc1,-8%,-42%,25µM*
Cc1sc2c(c1C)C(c1ccc(Cl)cc1)=N[C@H](CC(=O)NCCCCNC(=O)COc1cccc3c1C(=O)N([C@H]1CCC(=O)NC1=O)C3=O)c1nnc(C)n1-2,-1%,nt,nt
C=CC(=O)Nc1cc(Nc2ncc(Cl)c(-c3c[nH]c4ccccc34)n2)c(OC)cc1N(C)CCN(C)C,-7%,nt,nt
COc1ccc(NCc2cccn2-c2nnc(N3CCOCC3)s2)cc1OC,?,-6%,?
CC(c1ncncc1F)C(O)(Cn1cncn1)c1ccc(F)cc1F (stereo unspecified),1%,nt,nt
Nc1nc(Nc2ccccc2)nc2c1ncn2[C@@H]1O[C@H](CO)C(O)[C@H]1O (stereo partly specified),-4%[53.3 µM],nt,nt
C/C1=C\[C@H]2OC(=O)[C@@H](C)[C@@H]2CC/C(C(=O)O)=C/CC1,2%,nt,nt
Cc1ccc(CCNc2ncnc3onc(C)c23)cc1,-11%,-36%,?
COC(C(=O)N1Cc2[nH]nc(NC(=O)c3ccc(N4CCN(C)CC4)cc3)c2C1)c1ccccc1 (stereo unspecified),-9%,nt,nt
CCc1nn(C(C)C(=O)N2CCN(c3ccccc3)CC2)c(=O)c2cc3occc3n12 (stereo unspecified),-20%,-31%,-29%
Cc1ccc(CNC(=O)c2ccc3nc(SCc4ccc(F)cc4)[nH]c3c2)cc1,?,-87%,22µM*
Cc1ccc(C(=O)Nc2ccc(Br)cc2)cc1S(=O)(=O)N1CCOCC1,-15%,-22%,20µM*
COc1ccc(NC(=O)CCc2nnc3n(C)c(=O)c4sccc4n23)cc1,-4%,1%,8%
Cc1cccc(-n2c(C)cc(C(=O)C(=O)Nc3ccccc3F)c2C)c1C,-25%,-20%,8.9µM*
CC(C(=O)Nc1cc(C#N)ccc1CCCC(=O)O)c1ccc(F)c2ccccc12 (stereo unspecified),-4%,nt,nt
O=C(CSc1nnc(-c2ccccc2F)o1)Nc1ccccc1Cl,-22%,2.2µM*,43%
CCc1cccc(NS(=O)(=O)c2ccc(-n3cccn3)cc2)c1,-13%,-40%,35µM*
COc1ccc(Nc2c3c(nc4ccc(NC(=O)/C=C/c5cc(OC)c(OC)c(OC)c5)cc24)CCCC3)cc1OC,?,-77%,32µM*
CC1CCN(c2nc3ccc(C(=O)NCCc4ccc(S(N)(=O)=O)cc4)cc3s2)CC1,3%,?,0.4µM*
CCOC(=O)CC(NC(=O)CCc1c(C)nc2cc(-c3ccccc3)nn2c1C)c1ccc(C)cc1 (stereo unspecified),-22%,-80%,2.5µM*
COc1ccc(CCN(C)CCCOc2nsc(-c3ccccc3)n2)cc1OC,6%,nt,nt
COc1cc2ccccc2cc1C(=O)N1CCN(c2nc3ccc(F)cc3s2)CC1,-20%,-42%,?
COC1CC(=O)C23C(=O)NC(Cc4c[nH]c5ccccc45)C2C(C)C2(C)OC2C3/C=C/CC(C)CC1O (stereo unspecified),4%[53.3 µM],nt,nt
CC(C)c1ccc(C2CC(=O)Nc3cc4c(cc32)OCCO4)cc1 (stereo unspecified),?,-43%,?
[N-]=[N+]=N[C@]1(CO)O[C@@H](n2ccc(=O)[nH]c2=O)[C@@H](O)[C@@H]1O,-17%,nt,nt
